Mcl1-Noxa inh: Mcl-1/Noxa interaction inhibition; Q07820; TR-FRET Mcl-1/Noxa peptide binding, 2 h; inhibition, % at 21.7 µM; 1.5% of 220,000 active; AID 1022;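 active means compounds that cut the protein-peptide binding signal by more than 50% relative to plate controls in a single-dose test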;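 further: His-tagged Mcl-1 with rhodamine Noxa BH3 peptide and terbium anti-His antibody; 0% = Mcl-1 plus Noxa peptide wells and 100% = peptide-only wells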
Target sequence (Q07820 whole entry, looked up): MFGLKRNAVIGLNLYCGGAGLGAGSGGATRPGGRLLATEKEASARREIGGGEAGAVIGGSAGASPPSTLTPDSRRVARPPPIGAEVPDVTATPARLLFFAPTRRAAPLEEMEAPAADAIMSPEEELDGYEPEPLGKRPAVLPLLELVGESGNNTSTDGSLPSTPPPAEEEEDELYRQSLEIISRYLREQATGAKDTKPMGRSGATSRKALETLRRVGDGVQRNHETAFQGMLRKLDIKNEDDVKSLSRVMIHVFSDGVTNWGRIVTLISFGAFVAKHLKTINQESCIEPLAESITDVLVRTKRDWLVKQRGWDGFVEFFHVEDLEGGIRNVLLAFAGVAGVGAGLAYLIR
TNF death inh: inhibitors of TNF-alpha induced necroptosis in Jurkat FADD-/- cells | 0.068% of 220,000 active | activation (protection from cell death), % at 10 µM | Jurkat FADD-/- TNF necroptosis rescue, ATP luminescence, 24 h; 0 = TNF only, 100 = no-TNF cells;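 active means activation, meaning protection from cell death, of at least 50% relative to plate controls; inactive means activation below 50%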;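 further: necroptosis triggered by 40 ng/mL TNF-alpha added together with compound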
Mcl-1 Bim block: human Bim-Mcl-1 interaction inhibition. Bead-based flow cytometry, Bim peptide-Mcl-1 binding. inhibition, % at 10 µM. 0.1% of 190,000 active; in the data active means inhibition above about 40%;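 further: 0% = no compound tracer wells and 100% = peptide blocker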
MCL1-BIM inh: inhibitors of human MCL1 binding to BIM-BH3 peptide; AID 2057; GST-MCL1 / FITC-Bim-BH3 fluorescence polarization; inhibition, % at 10.9 µM; 0.68% of 320,000 active; Q07820;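 active means inhibition above the mean inhibition of all tested compounds plus 3 SD, set per campaign, cut at about 40% in these data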;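 further: 0% = DMSO wells and 100% = unlabeled Bim-BH3 peptide control; higher means more loss of mP so more displacement of Bim peptide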
Mcl1 Bid PPI: Mcl-1/Bid interaction inhibition. TR-FRET Mcl-1/Bid-Dy647 peptide binding, 1536-well. 0.97% of 220,000 active. AID 1021. inhibition, % at 21.7 µM. Q07820;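 active means compounds that cut the binding signal by more than half at the single screening dose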;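 further: His-tagged Mcl-1 with europium anti-His antibody binding Bid BH3 peptide; 0% = Mcl-1 plus peptide wells and 100% = peptide-only wells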
L929 necroptosis: blocks zVAD induced death of L929 cells; L929 zVAD necroptosis rescue, ATP luminescence, 24 h; with zVAD 60 µM; viability rescue, % at 10 µM; 0.38% of 220,000 active; AID 1377;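 active means activation, scaled between plate controls, above about 75%, limit read from the data; inactive means activation under that limit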;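 further: 0% = zVAD with DMSO and 100% = DMSO alone without zVAD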
Starred values were filed as active, the others as inactive; . = not tested or not shown. In the library only some 2.4% were active in any assay of this set; here they are far more common.

SMILES | Mcl1-Noxa inh | TNF death inh | Mcl-1 Bim block | MCL1-BIM inh | Mcl1 Bid PPI | L929 necroptosis
O=C(NCCCO)Nc1ccc2nc(-c3ccco3)c(-c3ccco3)nc2c1 | 101* | -2 | 31 | 158* | 55* | 0
O=C(CSc1nc(Cc2ccccc2)nc2ccccc12)Nc1ccc2c(c1)OCCO2 | 0 | 1 | -2 | 5 | 58* | 2
O=c1c2c3c(sc2ncn1Cc1ccc(F)cc1)CCC3 | 19 | 93* | 0 | 3 | -10 | 1
COc1ccc(/C=C/C(=O)Nc2ccncc2)cc1OC | 3 | -2 | -1 | 0 | -19 | 13
COc1cc(OC)nc(Oc2ccccc2C(=O)Oc2cccc(C)c2)n1 | -7 | -1 | -7 | -4 | 53* | 0
Cn1cc(Br)c(-c2cccc(NC(=O)CCCC(=O)O)c2)n1 | -2 | 1 | . | 2 | -5 | 0
COC(=O)c1ccc(CNC(=O)CCNC(=O)c2ccco2)cc1 | . | . | . | 6 | . | .
CCC(C(=O)Oc1c(C(C)C)cccc1C(C)C)c1ccccc1 (stereo not given) | . | . | . | 1 | . | .
CC(C)C1=Nc2cccc3cccc(c23)N1 | 53* | -4 | -6 | 15 | -71 | 0
COc1ccccc1-c1nc(C#N)c(NCCCn2ccnc2)o1 | 19 | 2 | . | 1 | -41 | 1
O=c1c2ccccc2c(C=Nc2cccc(O)c2)c(O)n1-c1ccc2c(c1)OCO2 | 50 | -16 | -4 | 5 | 60* | 0
Cc1cc(-c2nnc(SCC(=O)c3ccc4c(c3)OCCO4)o2)no1 | 59* | 3 | -2 | 10 | -27 | 1
CN=c1scc(C)n1/N=C/c1cc(Br)c(O)c(OC)c1 | 53* | -1 | 0 | 7 | -40 | 2
COc1ccc(N(C)S(=O)(=O)c2cccc(C(=O)N3CCN(S(=O)(=O)c4ccc(C)cc4)CC3)c2)cc1 | . | . | . | -4 | . | .
Cc1nc(C)n(CC(C)C(=O)N2CCN(S(=O)(=O)c3ccccc3)CC2)n1 (stereo not given) | . | . | . | 3 | . | .
COc1cc(OC)cc(C(=O)N2CC(=O)Nc3ccccc32)c1 | . | . | . | 1 | . | .
COc1ccc(Cl)cc1C(=O)NNC(=O)c1ccncc1 | . | . | . | 12 | . | .
COc1ccc(N2CCN(Cc3oc(CO)cc(=O)c3O)CC2)cc1 | -10 | 1 | 16 | 42* | -98 | 1
O=C(c1ccco1)N(c1ccccn1)c1ccccn1 | -10 | 0 | -2 | 7 | 0 | 0
Cc1[nH]c2ccccc2c1/C=N/Nc1nncn1N | 25 | -1 | -2 | -3 | -19 | 4
COc1cc(/C=C/c2cccc[n+]2C)ccc1OCC(=O)Nc1cccc(Cl)c1 | . | . | . | -19 | . | .
Cc1ccc(N(C)S(=O)(=O)c2cccc(C(=O)NCC(c3ccco3)N3CCCC3)c2)cc1 (stereo not given) | . | . | . | 5 | . | .
CCN1C(=O)c2cccc3c(NC(=O)C4CCCCC4)ccc1c23 | 43 | 0 | -4 | 8 | 83* | 5
CC(C)n1cnc2cc(NCc3ccccn3)ccc21 | 1 | 1 | -1 | 9 | -41 | 0
CCc1ccc(S(=O)(=O)Nc2cc3c(cc2C)n(C)c(=O)n3C)cc1 | . | . | . | -5 | . | .
SMILES | Mcl1-Noxa inh | TNF death inh | Mcl-1 Bim block | MCL1-BIM inh | Mcl1 Bid PPI | L929 necroptosis
O=[N+]([O-])c1cc(/C=N\Nc2nc(-c3ccccc3)cs2)ccc1O | 20 | 0 | 0 | 15 | -38 | 2
CNc1ccc(Br)cc(C(=O)/C=C/c2ccc(OC)cc2OC)c1=O | 76* | -6 | 22 | -38 | -2 | 2
OCCCNC(=S)Nc1ccc2nc(-c3ccccn3)c(-c3ccccn3)nc2c1 | 13 | -2 | 2 | 43* | -54 | 0
O=C1CC(C(=O)N2CCN(S(=O)(=O)c3cccc(F)c3)CC2)CN1Cc1ccccc1Cl (stereo not given) | . | . | . | -6 | . | .
Cc1cnc(C(=O)OCC(=O)N(Cc2ccccc2)C(C)C)cn1 | 15 | 0 | -5 | -21 | -4 | 0
Cc1cc2ncn(/N=C/c3ccc(-c4ccccc4)o3)c2cc1C | 22 | 2 | -1 | 6 | 6 | 1
O=S(=O)(c1ccccc1F)N1CCN(Cc2nc3ccccc3[nH]2)CC1 | 20 | 4 | -2 | -9 | 79* | 1

Assay outcomes (PubChem)
